# Target: C2orf82
# Experiment: pooled miR-30 sensor sort-seq; sequence = guide strand
# Conditions: shRNA
# Further: reference of the scale not given here.
row,Sequence,sensor-assay potency score (higher = more potent)
1,CTGTGGAACATCGTCTGTGAGC,-2.1
2,CTCCTGTGGAACATCGTCTGTG,-1.6
3,TCTCAGCGCGACGACCACGAGC,-1.5
4,TCGTCTGTGAGCACCGCAGGGG,-0.778
5,TTTCTCAGCGCGACGACCACGA,0.0474
6,TCCTGTGGAACATCGTCTGTGA,-0.191
7,AACATCGTCTGTGAGCACCGCA,0.28
8,ATCGTCTGTGAGCACCGCAGGG,-1.34
9,TGGTCCAGCCGCTCCTGCGCGG,-1.68
10,ACGAGCGCCAGCACCACGCAGG,-1.89
11,ACATCGTCTGTGAGCACCGCAG,-1.82

# Target: C3orf22
# Experiment: as above
# Conditions: shRNA
row,Sequence,sensor-assay potency score (higher = more potent)
1,TTTATTAGCTTGGTGTAGCTTT,0.257
2,TTGGCACCAACCTCTTCTGCAG,-0.633
3,TCCTCCACTTCTTACTCTGGTG,-1.52
4,TCCACTTCTTACTCTGGTGAGA,-1.65
5,TTGCACAGTGGAGGTGGTGATG,-1.21
6,TGTACGGAAACTTCTTGGCAAA,-1.61
7,TTCGAGTCGTTTGTGACCTCCC,0.262
8,TTCTTGGCAAAATTCTCCTGGG,-0.771
9,AACCTGTACGGAAACTTCTTGG,-1.12
10,TTACTCTGGTGAGACTTCTTGC,-0.146
11,TCTGTCAGCCACGACAACCTGT,-0.668
12,AAAGGTTGCACAGTGGAGGTGG,1.05
